Test results from paper PMC8384837, “Expanding the binding specificity for RNA recognition by a PUF domain”.
Changes are numbered by the printed parent chain.

What was measured:
Assay in all cases: yeast three-hybrid, YBZ-1, SC-Leu-His + 0.5 mM 3-AT, 4 days
Details in all cases: tags: N-Gal4 AD-HA kept; label: inside an RPR1-promoter hybrid RNA with tandem MS2 sites; ssRNA
PUM1 PUF domain R3-LNS = PUM1 PUF domain R3-LNS (Homo sapiens, UniProt Q14671 828-1176, C935L;R936N;Q939S)
Summary of the method: (§1)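 Pumilio-1 PUF domain libraries, randomized (NNK) at the three base-contacting residues of each repeat, were co-expressed with matching RNA elements from a centromeric plasmid in strain YBZ-1 (LexA–MS2 coat fusion, HIS3 reporter). Transformants were plated on SC-Leu (input) and SC-Leu-His + 0.5 mM 3-AT (selection) for four days, and repeat regions were PCR-amplified and Illumina-sequenced. The interaction score is the log2 change in variant frequency from input to selection, with pseudocount 1 where absent.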

PUM1 PUF domain R7-KHS = PUM1 PUF domain R7-KHS (Homo sapiens, UniProt Q14671 828-1176, S1079K;N1080H;E1083S)
Summary of the method: as §1

PUM1 PUF domain R7-SRR = PUM1 PUF domain R7-SRR (Homo sapiens, UniProt Q14671 828-1176, N1080R;E1083R)
Summary of the method: as §1

PUM1 PUF domain R4-NNL = PUM1 PUF domain R4-NNL (Homo sapiens, UniProt Q14671 828-1176, H972N;Q975L)
Summary of the method: as §1

PUM1 PUF domain R4-SPN = PUM1 PUF domain R4-SPN (Homo sapiens, UniProt Q14671 828-1176, N971S;H972P;Q975N)
Summary of the method: as §1

PUM1 PUF domain R4-NNC = PUM1 PUF domain R4-NNC (Homo sapiens, UniProt Q14671 828-1176, H972N;Q975C)
Summary of the method: as §1

PUM1 PUF domain R6-CFN = target: T1, PUM1 PUF domain R6-CFN (Homo sapiens, UniProt Q14671 828-1176, N1043C;Y1044F;Q1047N)
T1 sequence: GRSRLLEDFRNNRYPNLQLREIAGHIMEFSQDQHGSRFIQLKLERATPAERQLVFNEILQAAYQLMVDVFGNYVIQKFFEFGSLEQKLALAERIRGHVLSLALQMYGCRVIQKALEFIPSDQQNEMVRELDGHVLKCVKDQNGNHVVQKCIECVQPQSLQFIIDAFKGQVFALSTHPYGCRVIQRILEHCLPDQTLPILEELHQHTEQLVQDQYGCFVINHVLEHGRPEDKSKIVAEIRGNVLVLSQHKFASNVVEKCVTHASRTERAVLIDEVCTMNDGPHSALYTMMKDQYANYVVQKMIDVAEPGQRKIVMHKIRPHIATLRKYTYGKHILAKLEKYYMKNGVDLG
Summary of the method: as §1

PUM1 PUF domain R8-KFC = PUM1 PUF domain R8-KFC (Homo sapiens, UniProt Q14671 828-1176, N1122K;Y1123F;Q1126C)
Summary of the method: as §1

PUM1 PUF domain R6-CWC = target: T2, PUM1 PUF domain R6-CWC (Homo sapiens, UniProt Q14671 828-1176, N1043C;Y1044W;Q1047C)
T2 sequence: T1 sequence with F217W, N220C
Summary of the method: as §1

PUM1 PUF domain R8-CFR = PUM1 PUF domain R8-CFR (Homo sapiens, UniProt Q14671 828-1176, N1122C;Y1123F;Q1126R)
Summary of the method: as §1

PUM1 PUF domain R8-PYW = PUM1 PUF domain R8-PYW (Homo sapiens, UniProt Q14671 828-1176, N1122P;Q1126W)
Summary of the method: as §1

PUM1 PUF domain R8-TRK = PUM1 PUF domain R8-TRK (Homo sapiens, UniProt Q14671 828-1176, N1122T;Y1123R;Q1126K)
Summary of the method: as §1

PUM1 PUF domain R5-SLC = PUM1 PUF domain R5-SLC (Homo sapiens, UniProt Q14671 828-1176, C1007S;R1008L;Q1011C)
Summary of the method: as §1

PUM1 PUF domain R6-RRE = target: T3, PUM1 PUF domain R6-RRE (Homo sapiens, UniProt Q14671 828-1176, N1043R;Y1044R;Q1047E)
T3 sequence: T1 sequence with C216R, F217R, N220E
Summary of the method: as §1

PUM1 PUF domain R5-DRD = PUM1 PUF domain R5-DRD (Homo sapiens, UniProt Q14671 828-1176, C1007D;Q1011D)
Summary of the method: as §1

PUM1 PUF domain R1-RCC = PUM1 PUF domain R1-RCC (Homo sapiens, UniProt Q14671 828-1176, S863R;R864C;Q867C)
Summary of the method: as §1

PUM1 PUF domain R1-VRR = PUM1 PUF domain R1-VRR (Homo sapiens, UniProt Q14671 828-1176, S863V;Q867R)
Summary of the method: as §1

PUM1 PUF domain R5-RLQ = PUM1 PUF domain R5-RLQ (Homo sapiens, UniProt Q14671 828-1176, C1007R;R1008L)
Summary of the method: as §1

PUM1 PUF domain R7-ERK = PUM1 PUF domain R7-ERK (Homo sapiens, UniProt Q14671 828-1176, S1079E;N1080R;E1083K)
Summary of the method: as §1

PUM1 PUF domain R1-KCN = PUM1 PUF domain R1-KCN (Homo sapiens, UniProt Q14671 828-1176, S863K;R864C;Q867N)
Summary of the method: as §1

Which binding signal (PUM1 PUF domain R3-LNS) does the source give for “GGCUAGAACUAGUGGAUCCCCCGGCGCCCGGCGGCUCGAGCCCGGGUAAGUGUAAUUAGUCUGCAUGCCGCCGGGCGCCAUGCCUGCAGGUCGACUCUAGAAAACAUG” here?
Its binding signal is 3.52 log2 enrichment (interaction score).

“GGCUAGAACUAGUGGAUCCCCCGGCGCCCGGCGGCUCGAGCCCGGGUAAGUAUAAAUAGUCUGCAUGCCGCCGGGCGCCAUGCCUGCAGGUCGACUCUAGAAAACAUG” was tested. Which binding signal (PUM1 PUF domain R7-KHS) did it give?
The binding signal was 2.08 log2 enrichment (interaction score).

With “GGCUAGAACUAGUGGAUCCCCCGGCGCCCGGCGGCUCGAGCCCGGGUAAGUUUAAAUAGUCUGCAUGCCGCCGGGCGCCAUGCCUGCAGGUCGACUCUAGAAAACAUG” as the sequence, how does the binding signal (PUM1 PUF domain R7-SRR) read?
Its binding signal is 2.68 log2 enrichment (interaction score).

How did the binding signal (PUM1 PUF domain R4-NNL) turn out when “GGCUAGAACUAGUGGAUCCCCCGGCGCCCGGCGGCUCGAGCCCGGGUAAGUGUAUAUAGUCUGCAUGCCGCCGGGCGCCAUGCCUGCAGGUCGACUCUAGAAAACAUG” was run?
The binding signal was 3 log2 enrichment (interaction score).

And the binding signal (PUM1 PUF domain R4-SPN)?
Its binding signal is 4.43 log2 enrichment (interaction score).

And the binding signal (PUM1 PUF domain R4-NNC)?
The binding signal was 3.85 log2 enrichment (interaction score).

How did the binding signal (PUM1 PUF domain R6-CFN) turn out when “GGCUAGAACUAGUGGAUCCCCCGGCGCCCGGCGGCUCGAGCCCGGGUAAGUGAAAAUAGUCUGCAUGCCGCCGGGCGCCAUGCCUGCAGGUCGACUCUAGAAAACAUG” was run?
Its binding signal is 5.35 log2 enrichment (interaction score).

For “GGCUAGAACUAGUGGAUCCCCCGGCGCCCGGCGGCUCGAGCCCGGGUAAGUGUAAGUAGUCUGCAUGCCGCCGGGCGCCAUGCCUGCAGGUCGACUCUAGAAAACAUG”, which binding signal (PUM1 PUF domain R3-LNS) is on record?
Its binding signal is 4.27 log2 enrichment (interaction score).

With “GGCUAGAACUAGUGGAUCCCCCGGCGCCCGGCGGCUCGAGCCCGGGUAAGUGUAAAUAGUCUGCAUGCCGCCGGGCGCCAUGCCUGCAGGUCGACUCUAGAAAACAUG” as the sequence, how does the binding signal (PUM1 PUF domain R8-KFC) read?
Its binding signal is 2.49 log2 enrichment (interaction score).

What about the binding signal (PUM1 PUF domain R4-NNL) of the same sequence?
The binding signal was 3.79 log2 enrichment (interaction score).

What about the binding signal (PUM1 PUF domain R6-CWC) of the same sequence?
The binding signal was 3 log2 enrichment (interaction score).

And the binding signal (PUM1 PUF domain R8-CFR)?
Its binding signal is 4.47 log2 enrichment (interaction score).

And the binding signal (PUM1 PUF domain R8-PYW)?
Its binding signal is 3.3 log2 enrichment (interaction score).

What about the binding signal (PUM1 PUF domain R8-TRK) of the same sequence?
The binding signal was 2.15 log2 enrichment (interaction score).

And the binding signal (PUM1 PUF domain R5-SLC)?
The binding signal was 0.65 log2 enrichment (interaction score).

What about the binding signal (PUM1 PUF domain R4-SPN) of the same sequence?
The binding signal was 2.58 log2 enrichment (interaction score).

What about the binding signal (PUM1 PUF domain R6-RRE) of the same sequence?
The binding signal was 4.26 log2 enrichment (interaction score).

What about the binding signal (PUM1 PUF domain R4-NNC) of the same sequence?
Its binding signal is 2.42 log2 enrichment (interaction score).

Which binding signal (PUM1 PUF domain R4-SPN) does the source give for “GGCUAGAACUAGUGGAUCCCCCGGCGCCCGGCGGCUCGAGCCCGGGUAAGUGUACAUAGUCUGCAUGCCGCCGGGCGCCAUGCCUGCAGGUCGACUCUAGAAAACAUG” here?
The binding signal was 1.41 log2 enrichment (interaction score).

With “GGCUAGAACUAGUGGAUCCCCCGGCGCCCGGCGGCUCGAGCCCGGGUAAGUGUGAAUAGUCUGCAUGCCGCCGGGCGCCAUGCCUGCAGGUCGACUCUAGAAAACAUG” as the sequence, how does the binding signal (PUM1 PUF domain R5-DRD) read?
Its binding signal is 4.33 log2 enrichment (interaction score).

What about the binding signal (PUM1 PUF domain R5-SLC) of the same sequence?
Its binding signal is 2.98 log2 enrichment (interaction score).

With “GGCUAGAACUAGUGGAUCCCCCGGCGCCCGGCGGCUCGAGCCCGGGUAAGGGUAAAUAGUCUGCAUGCCGCCGGGCGCCAUGCCUGCAGGUCGACUCUAGAAAACAUG” as the sequence, how does the binding signal (PUM1 PUF domain R8-KFC) read?
Its binding signal is 2.66 log2 enrichment (interaction score).

Which binding signal (PUM1 PUF domain R1-RCC) does the source give for “GGCUAGAACUAGUGGAUCCCCCGGCGCCCGGCGGCUCGAGCCCGGGUAAGUGUAAAUGGUCUGCAUGCCGCCGGGCGCCAUGCCUGCAGGUCGACUCUAGAAAACAUG” here?
Its binding signal is 2.4 log2 enrichment (interaction score).

For “GGCUAGAACUAGUGGAUCCCCCGGCGCCCGGCGGCUCGAGCCCGGGUAAGUGUAAAUCGUCUGCAUGCCGCCGGGCGCCAUGCCUGCAGGUCGACUCUAGAAAACAUG”, which binding signal (PUM1 PUF domain R1-VRR) is on record?
Its binding signal is 2.85 log2 enrichment (interaction score).

How did the binding signal (PUM1 PUF domain R8-KFC) turn out when “GGCUAGAACUAGUGGAUCCCCCGGCGCCCGGCGGCUCGAGCCCGGGUAAGCGUAAAUAGUCUGCAUGCCGCCGGGCGCCAUGCCUGCAGGUCGACUCUAGAAAACAUG” was run?
Its binding signal is 6.35 log2 enrichment (interaction score).

What about the binding signal (PUM1 PUF domain R8-CFR) of the same sequence?
The binding signal was 4.3 log2 enrichment (interaction score).

What about the binding signal (PUM1 PUF domain R8-TRK) of the same sequence?
Its binding signal is 3.25 log2 enrichment (interaction score).

With “GGCUAGAACUAGUGGAUCCCCCGGCGCCCGGCGGCUCGAGCCCGGGUAAGUGUUAAUAGUCUGCAUGCCGCCGGGCGCCAUGCCUGCAGGUCGACUCUAGAAAACAUG” as the sequence, how does the binding signal (PUM1 PUF domain R5-RLQ) read?
Its binding signal is 1.58 log2 enrichment (interaction score).

“GGCUAGAACUAGUGGAUCCCCCGGCGCCCGGCGGCUCGAGCCCGGGUAAGUGUCAAUAGUCUGCAUGCCGCCGGGCGCCAUGCCUGCAGGUCGACUCUAGAAAACAUG” was tested. Which binding signal (PUM1 PUF domain R5-RLQ) did it give?
Its binding signal is 2.19 log2 enrichment (interaction score).

Which binding signal (PUM1 PUF domain R7-SRR) does the source give for “GGCUAGAACUAGUGGAUCCCCCGGCGCCCGGCGGCUCGAGCCCGGGUAAGUCUAAAUAGUCUGCAUGCCGCCGGGCGCCAUGCCUGCAGGUCGACUCUAGAAAACAUG” here?
The binding signal was 2.92 log2 enrichment (interaction score).

And the binding signal (PUM1 PUF domain R7-ERK)?
Its binding signal is 5.87 log2 enrichment (interaction score).

What about the binding signal (PUM1 PUF domain R7-KHS) of the same sequence?
The binding signal was 3.33 log2 enrichment (interaction score).

For “GGCUAGAACUAGUGGAUCCCCCGGCGCCCGGCGGCUCGAGCCCGGGUAAGUGUAAAUUGUCUGCAUGCCGCCGGGCGCCAUGCCUGCAGGUCGACUCUAGAAAACAUG”, which binding signal (PUM1 PUF domain R1-RCC) is on record?
The binding signal was 2.58 log2 enrichment (interaction score).

What about the binding signal (PUM1 PUF domain R1-VRR) of the same sequence?
The binding signal was 1.88 log2 enrichment (interaction score).

And the binding signal (PUM1 PUF domain R1-KCN)?
The binding signal was 3.67 log2 enrichment (interaction score).
